Source: PubChem BioAssay (EPA / NIEHS)
More than one record can exist for a structure, and the calls need not agree. Calls of active or inactive are those of the source. The calls were made as follows: active = hit-call score of the fitted dose curve at least 0.9, where 1 is the maximum; inactive = score below 0.9.

Assay: BSK_SAg_PBMCCytotoxicity: PBMC Cytotoxicity Assessment in the BioMAP Diversity Plus: SAg Assay (AID 2283093);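 also: fitted both ways against DMSO so a hit may be loss or gain of signal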
Settings: primary human HUVEC with PBMC
Method: BSK_SAg is a cell-based, multiplexed-readout assay that uses umbilical vein endothelium and peripheral blood mononuclear cells, a human vascular primary cell co-culture, with measurements taken at 24 hours after chemical dosing in a 96-well plate.BSK_SAg_PBMCCytotoxicity is an assay component measured in the BSK_SAg assay. It measures Alamar blue related to cell death using Alamar Blue Reduction technology.Data from the assay component BSK_SAg_PBMCCytotoxicity was analyzed into 1 assay endpoint. This assay endpoint, BSK_SAg_PBMCCytotoxicity, was analyzed with bidirectional fitting relative to DMSO as the negative control and baseline of activity. Using a type of viability reporter, gain or loss-of-signal activity can be used to understand changes in the viability. Furthermore, this assay endpoint can be referred to as a secondary readout, because this assay has produced multiple assay endpoints where this one serves a viability function. To generalize the intended target to other relatable targets, this assay endpoint is annotated to the cell cycle intended target family, where the subfamily is cytotoxicity.
The levels of cell surface (or secreted, indicated by the prefix "s") biomarker endpoints were measured by ELISA. Overt cytotoxicity to cells in confluent adherent cultures (all systems other than the BT system) was assessed by measuring total protein levels using sulforhodamine B (SRB) staining in parallel cultures at the time of biomarker measurements, indicated as SRB endpoints. For proliferation assays for adherent cell types, individual cell types are cultured at sub-confluence and relative cell numbers quantified by SRB staining at time points optimized for each system (48 h: 3C and CASM3C systems; 72 h: BT and HDF3CGF systems; 96 h: SAg system). SRB was performed by staining cells with 0.1% SRB after fixation with 10% TCA and reading wells at 560 nm.Viability and proliferation of PBMC (T cells) was quantified by Alamar Blue reduction for the SAg and BT systems. For PBMC viability (referred to as PBMC Cytotoxicity within the assay endpoint names), cells were plated (75,000/well in a 96-well plate) and then chemical samples added for 1 h before addition of activators, SEB and TSST-1 (20 ng/mL final concentration each). Cells were incubated for 90 h. Then, Alamar Blue (20 uL/well) (Invitrogen, Cat DAL1100) was added for 6 h, and the plates were read with a fluorescence microplate reader at 546/580 nm (excitation/emission). For PBMC proliferation, cells were plated and activated as above but incubated for only 16 h prior to addition of Alamar Blue. Plates were read after 6 h.

Row | Structure (SMILES) | outcome | AC50
1 | CCC(C)=NO | inactive | 
2 | CC[N+](CC)(CC(=O)Nc1c(C)cccc1C)Cc1ccccc1 | inactive | 
3 | CN(C)c1ccc(C(c2ccccc2)c2ccc(N(C)C)cc2)cc1 | inactive | 
4 | CN(C)Cc1cc(C(C)(C)C)c(O)c(C(C)(C)C)c1 | inactive | 28.7 µM (active)
5 | CCCCCCCCCCC1CO1 (centres undefined) |  | 29.5 µM (active)
6 | CCC[Si](OC(C)=O)(OC(C)=O)OC(C)=O | inactive | 
7 | Sc1nc2ccccc2s1 | inactive | 
8 | Cc1cc(-n2nc3ccc(Cl)cc3n2)c(O)c(C(C)(C)C)c1 | inactive | 
9 | OC(C(F)(F)F)(C(F)(F)F)C(O)(C(F)(F)F)C(F)(F)F | inactive | 
10 | CCCCC(CC)COC(=O)C=Cc1ccc(OC)cc1 (centres undefined) | inactive | 36.1 µM (active)
11 | Cc1c(C(N)=O)cc([N+](=O)[O-])cc1[N+](=O)[O-] | inactive | 
12 | CC(C)C1OCCN1CCOC(=O)NCCCCCCNC(=O)OCCN1CCOC1C(C)C (centres undefined) | inactive | 
13 | COC(=O)/C=C\C(=O)OC | inactive | 
14 | CC[N+](CC)(CC(=O)Nc1c(C)cccc1C)Cc1ccccc1 (tested in a mixture with another compound) | inactive | 
15 | Cc1cccnc1 | inactive | 
16 | CCCCCCC(O)CCCCCCCCCCC(=O)OC (centres undefined) | inactive | 
17 | CC(C)CC(=O)CC(C)CC(C)C (centres undefined) |  | 33.3 µM (active)
18 | C1CN(CCOCCN2CCOCC2)CCO1 | inactive | 
19 | O=[N+]([O-])c1cc(S(=O)(=O)Nc2ccccc2)ccc1Nc1ccccc1 | inactive | 
20 | CN(C)CCC(c1ccc(Cl)cc1)c1ccccn1 (centres undefined) | inactive | 
21 | CCCCCCCCCCCCCCCCCC[N+](C)(C)C |  | 3.16 µM (active)
22 | O=C(C(=O)c1ccccc1)c1ccccc1 | inactive | 
23 | CCCCCCCCCC/C=C/C1CC(=O)OC1=O (centres undefined) | inactive | 
24 | Oc1cccc2ccccc12 | inactive | 
25 | COc1ccccc1Oc1c(NS(=O)(=O)c2ccc(C(C)(C)C)cc2)nc(-c2ncccn2)nc1OCCO | inactive | 
26 | COc1ccc(C(=O)c2ccccc2O)c(O)c1 | inactive | 
27 | COc1cc(CNC(=O)CCCC/C=C/C(C)C)ccc1O | inactive | 
